Assay results as given in PubChem BioAssay AID1159580 (chemical genetic matrix, 2015).
“And” between values parts separate entries of the source, which are not always exact repeats. Equal values may be shown once. The whole screen tested about 5,500 compounds, of which about 2,000 (36%) were called active. Another 18% or so got no clear call; they are omitted. No stated cut-off is given here; in the data, active means normalized growth mostly below about 0.91 (no sharp cut-off); inconclusive means no clear call, values can overlap the other calls; inactive means mostly above about 0.92. Some of the results follow.

Experiment: chemical genetic growth profiling, strain panel (AID 1159580);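 further: tested at 20 µM; growth read once vehicle control cultures reached saturation at 30 °C; 1 = growth at the plate median or of vehicle wells; lower values mean less growth of the strain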
Conditions: growth OD

Measured: normalized growth

NCCSSCCN
inactive: S. cerevisiae deletion strains, locus YKL009W, strain mrt4, hits give low values 1.03 | S. cerevisiae deletion strains, locus YKL068W, hits give low values 1.01 | S. cerevisiae deletion strains, locus YKL085W, strain MDH1 (second series), hits give low values 1.01 | S. cerevisiae deletion strains, locus YKL085W, strain MDH1, hits give low values 1.01 | S. cerevisiae deletion strains, locus YKL160W, strain elf1, hits give low values 0.995 | S. cerevisiae deletion strains, locus YKL190W, strain CNB1, hits give low values 1.01 | S. cerevisiae deletion strains, locus YKR001C, strain vps1, hits give low values 1.02 | S. cerevisiae deletion strains, locus YKR026C, strain gcn3, hits give low values 0.993 | S. cerevisiae deletion strains, locus YKR091W, strain srl3, hits give low values 0.993 | S. cerevisiae deletion strains, locus YLL001W, strain dnm1, hits give low values 0.978 | S. cerevisiae deletion strains, locus YLL026W, hits give low values 0.989 | S. cerevisiae deletion strains, locus YLL041C, strain sdh2, hits give low values 0.997 | S. cerevisiae deletion strains, locus YLR027C, strain aat2, hits give low values 0.99 | S. cerevisiae deletion strains, locus YLR039C, strain RIC1, hits give low values 1.02 | S. cerevisiae deletion strains, locus YLR058C, strain SHM2, hits give low values 1.01 | S. cerevisiae deletion strains, locus YLR102C, strain apc9, hits give low values 0.994 | S. cerevisiae deletion strains, locus YLR113W, strain HOG1, hits give low values 1.05 | S. cerevisiae deletion strains, locus YLR221C, strain rsa3, hits give low values 0.998 | S. cerevisiae deletion strains, locus YLR258W, strain gsy2, hits give low values 0.996 | S. cerevisiae deletion strains, locus YLR262C, strain YPT6 (second series), hits give low values 0.994 | S. cerevisiae deletion strains, locus YLR262C, strain YPT6, hits give low values 1.02 | S. cerevisiae deletion strains, locus YLR268W, strain sec22, hits give low values 1.05 | S. cerevisiae deletion strains, locus YLR320W, strain mms22, hits give low values 1 | S. cerevisiae deletion strains, locus YLR330W, strain CHS5, hits give low values 1.01 | S. cerevisiae deletion strains, locus YLR342W, strain FKS1 (second series), hits give low values 1 | S. cerevisiae deletion strains, locus YLR342W, strain FKS1, hits give low values 0.983 | S. cerevisiae deletion strains, locus YLR357W, strain rsc2, hits give low values 0.979 | S. cerevisiae deletion strains, locus YLR370C, strain arc18, hits give low values 0.993 | S. cerevisiae deletion strains, locus YLR371W, strain rom2, hits give low values 1.01 | S. cerevisiae deletion strains, locus YLR384C, strain iki3, hits give low values 0.987 | S. cerevisiae deletion strains, locus YLR418C, strain cdc73, hits give low values 0.999 | S. cerevisiae deletion strains, locus YML016C, strain PPZ1, hits give low values 1 | S. cerevisiae deletion strains, locus YML032C, strain rad52, hits give low values 1.03 | S. cerevisiae deletion strains, locus YML120C, strain ndi1, hits give low values 0.995 | S. cerevisiae deletion strains, locus YML124C, strain tub3, hits give low values 1 | S. cerevisiae deletion strains, locus YMR058W, strain fet3, hits give low values 1 | S. cerevisiae deletion strains, locus YMR078C, strain ctf18, hits give low values 1.01 | S. cerevisiae deletion strains, locus YMR125W, strain sto1, hits give low values 1 | S. cerevisiae deletion strains, locus YMR129W, hits give low values 1 | S. cerevisiae deletion strains, locus YMR205C, strain PFK2, hits give low values 0.992 | S. cerevisiae deletion strains, locus YMR223W, strain ubp8, hits give low values 0.981 | S. cerevisiae deletion strains, locus YMR231W, strain pep5, hits give low values 1 | S. cerevisiae deletion strains, locus YMR263W, strain SAP30, hits give low values 1.03 and 1 | S. cerevisiae deletion strains, locus YMR307W, strain GAS1, hits give low values 0.996 | S. cerevisiae deletion strains, locus YNL067W, strain RPL9B, hits give low values 1.03 | S. cerevisiae deletion strains, locus YNL071W, strain lat1, hits give low values 1 | S. cerevisiae deletion strains, locus YNL128W, strain TEP1, hits give low values 1.02 and 1 | S. cerevisiae deletion strains, locus YNL153C, strain GIM3, hits give low values 1.03 | S. cerevisiae deletion strains, locus YNL175C, strain NOP13, hits give low values 1 | S. cerevisiae deletion strains, locus YNL183C, strain NPR1, hits give low values 1 | S. cerevisiae deletion strains, locus YNL197C, strain WHI3, hits give low values 1.02 | S. cerevisiae deletion strains, locus YNL209W, strain ssb2, hits give low values 1 | S. cerevisiae deletion strains, locus YNL224C, strain SQS1, hits give low values 1 | S. cerevisiae deletion strains, locus YNL233W, strain BNI4, hits give low values 1.02 | S. cerevisiae deletion strains, locus YNL248C, strain rpa49, hits give low values 0.998 | S. cerevisiae deletion strains, locus YNL250W, strain rad50, hits give low values 0.999 | S. cerevisiae deletion strains, locus YNL271C, strain bni1, hits give low values 1.01 | S. cerevisiae deletion strains, locus YNL298W, strain CLA4, hits give low values 1 | S. cerevisiae deletion strains, locus YNL307C, strain MCK1, hits give low values 1.01 | S. cerevisiae deletion strains, locus YNL322C, strain KRE1 (second series), hits give low values 0.998 | S. cerevisiae deletion strains, locus YNL322C, strain KRE1, hits give low values 1.01 and 0.988 | S. cerevisiae deletion strains, locus YNR049C, strain mso1, hits give low values 1 | S. cerevisiae deletion strains, locus YNR052C, strain pop2, hits give low values 1 | S. cerevisiae deletion strains, locus YOL006C, strain TOP1, hits give low values 1.08 | S. cerevisiae deletion strains, locus YOL012C, strain htz1 0.933 | S. cerevisiae deletion strains, locus YOL147C, strain pex11, hits give low values 1 | S. cerevisiae deletion strains, locus YOR001W, strain rrp6, hits give low values 0.989 | S. cerevisiae deletion strains, locus YOR061W, strain CKA2, hits give low values 1.01 | S. cerevisiae deletion strains, locus YOR069W, strain VPS5, hits give low values 1.01 | S. cerevisiae deletion strains, locus YOR070C, strain gyp1, hits give low values 0.999 | S. cerevisiae deletion strains, locus YOR080W, strain dia2, hits give low values 1 | S. cerevisiae deletion strains, locus YOR083W, strain WHI5 (second series), hits give low values 1.01 | S. cerevisiae deletion strains, locus YOR083W, strain WHI5, hits give low values 0.99 | S. cerevisiae deletion strains, locus YOR106W, strain vam3, hits give low values 0.985 | S. cerevisiae deletion strains, locus YOR136W, strain idh2, hits give low values 0.991 | S. cerevisiae deletion strains, locus YOR144C, strain elg1, hits give low values 1.01 | S. cerevisiae deletion strains, locus YOR184W, strain ser1, hits give low values 0.966 | S. cerevisiae deletion strains, locus YOR231W, strain MKK1, hits give low values 1.09 | S. cerevisiae deletion strains, locus YOR265W, strain rbl2, hits give low values 0.993 | S. cerevisiae deletion strains, locus YOR270C, strain vph1, hits give low values 1.02 | S. cerevisiae deletion strains, locus YOR290C, strain snf2, hits give low values 1.01 | S. cerevisiae deletion strains, locus YOR316C, strain cot1, hits give low values 1.01 | S. cerevisiae deletion strains, locus YPL051W, strain arl3, hits give low values 0.982 | S. cerevisiae deletion strains, locus YPL055C, strain LGE1, hits give low values 0.994 | S. cerevisiae deletion strains, locus YPL078C, strain atp4, hits give low values 0.998 | S. cerevisiae deletion strains, locus YPL106C, strain sse1, hits give low values 0.984 | S. cerevisiae deletion strains, locus YPL240C, strain hsp82, hits give low values 0.991 | S. cerevisiae deletion strains, locus YPL241C, strain CIN2, hits give low values 1.01 | S. cerevisiae deletion strains, locus YPL256C, strain CLN2, hits give low values 1.07 | S. cerevisiae deletion strains, locus YPR119W, strain clb2, hits give low values 1.01 | S. cerevisiae deletion strains, locus YPR141C, strain kar3, hits give low values 0.997 | S. cerevisiae deletion strains, locus YPR163C, strain tif3, hits give low values 1.01 | S. cerevisiae deletion strains, locus YPR167C, strain met16, hits give low values 1 | S. cerevisiae deletion strains, strain wtn01, hits give low values 1.03 | S. cerevisiae strains, strain wild type, hits give low values 1.01
